GPR151 activ = activators of human GPR151 | 650,000 compounds, 1% hits | PathHunter beta-arrestin GPR151 cells, luminescence | activation, % at 11.2 µM | Q8TDV0 | AID 1508602; in the data active = activation above about 4.9%
Target sequence (Q8TDV0 whole entry, looked up): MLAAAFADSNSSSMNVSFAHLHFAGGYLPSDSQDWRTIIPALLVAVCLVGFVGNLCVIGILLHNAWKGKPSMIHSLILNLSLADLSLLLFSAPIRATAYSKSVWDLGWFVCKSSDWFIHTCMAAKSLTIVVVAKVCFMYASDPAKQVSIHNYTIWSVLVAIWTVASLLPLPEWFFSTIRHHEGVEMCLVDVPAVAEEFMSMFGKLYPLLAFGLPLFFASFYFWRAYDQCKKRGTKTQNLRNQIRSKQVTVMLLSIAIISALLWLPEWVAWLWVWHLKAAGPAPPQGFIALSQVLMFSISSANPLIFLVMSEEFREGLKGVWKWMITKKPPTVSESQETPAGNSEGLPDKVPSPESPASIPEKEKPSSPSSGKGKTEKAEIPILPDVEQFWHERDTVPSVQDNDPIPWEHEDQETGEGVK
TEAD-YAP block = TEAD-YAP interaction inhibition | HEK-TIYL cells, TEAD-Gal4/YAP UAS-luciferase luminescence | AID 1259422 | 640,000 compounds, 1.4% hits | inhibition, % at 9.12 µM; in the data active = inhibition above about 32%
FBW7 activator = activators of human E3 ligase FBW7; AlphaScreen FBW7–phospho-cyclin E peptide binding, activator screen; Q969H0; 650,000 compounds, 0.13% hits; normalized activity (activation), % at 26.1 µM; in the data active = normalized activity above about 1.9%;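 also: purified mutant Fbw7 with reduced substrate affinity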
MITF inh = blocks human microphthalmia-associated transcription factor; O75030; AlphaScreen MITF homodimerization, bead proximity signal; inhibition, % at 2.6 µM; 650,000 compounds, 0.91% hits; AID 1259374; in the data active = inhibition above about 50%
Hits are given with their value; – = inactive; · = no result given. Hits are enriched below; roughly 3.5% of the tested compounds scored in any of these assays.

SMILES | GPR151 activ | TEAD-YAP block | FBW7 activator | MITF inh
CCOc1cc(C2C(C(=O)N3CCOCC3)=C(C)NC3=C2C(=O)CC(C)(C)C3)cc(Br)c1O (configuration not stated) | – | – | – | –
CCC(C)N1C(=O)/C(=C/c2c(NCc3ccco3)nc3ccccn3c2=O)SC1=S (configuration not stated) | – | 43.3 | – | –
O=C(NCC(c1cccnc1)N1CCc2ccccc2C1)c1ccc(Br)cc1 (configuration not stated) | – | – | – | –
O=C(Nc1ncc([N+](=O)[O-])s1)c1ccc(Br)cc1 | – | 64.8 | – | –
COc1ccc(C(CC(=O)NCc2ccc3c(c2)OCO3)NS(=O)(=O)c2ccc(Cl)cc2)cc1 (configuration not stated) | – | – | – | –
N[C@H](Cc1ccc(F)c(F)c1)c1nc2ccc(-c3cn[nH]c3)cc2c(=O)[nH]1 | – | 76 | – | –
COc1ccccc1N1C(=O)/C(=C\c2cccn2C)C(=O)NC1=S | – | – | – | 55.7
CCOc1ccc(NC(=O)CC2SC(=O)NC2=O)cc1 (configuration not stated) | – | – | – | –
O=C(Nc1ccc2oc(-c3cccc(Cl)c3Cl)nc2c1)c1cc([N+](=O)[O-])ccc1Cl | – | – | – | –
Nc1c(C(=O)N2CCCCC2)sc2nc(-c3cccs3)cc(C(F)(F)F)c12 | – | – | 4.1 | –
CCOC(=O)c1ccc(-n2c(C)c3cnc4nn(-c5ccccc5)c(=O)c-4cc3c2C)cc1 | – | – | – | –
CCOc1cccc(/C=N/NC(=O)c2cccs2)c1O | – | 50 | – | –
N#CCC(=O)NS(=O)(=O)c1ccccc1 | – | – | – | –
CC1=C(C(=O)OCCc2ccccc2)C(c2ccc(O)cc2)C2=C(CC(c3ccc(Cl)cc3)CC2=O)N1 (configuration not stated) | – | – | – | –
Nc1ncnc(Nc2cccc(F)c2)c1[N+](=O)[O-] | – | – | – | –
Cc1noc(C)c1CN1CCN(C(=O)c2cc(=O)c3ccccc3o2)CC1 | – | – | – | –
CCC1CN(C(=O)c2ccc3c(c2)OCCO3)Cc2ccc(Cl)cc2O1 (configuration not stated) | – | – | – | –
COc1cc(CNc2ccc3c(c2)ncn3C)cc(OC)c1OC | – | 63 | – | –
Cn1cnnc1SCC(=O)Nc1ccc(C(N)=O)cc1 | – | 33 | – | –
CC(=O)Nc1ccc(NC(=O)c2cccc(N3CCC(N4CCOCC4)CC3)n2)cc1 | – | – | – | –
Cc1cc(C2C(C#N)=C(N)N(c3ccccc3Cl)C3=C2C(=O)CCC3)c(C)s1 (configuration not stated) | – | – | – | –
CC1=CC(=O)C(N2CCC(Cc3ccccc3)CC2)=CC1=O | – | – | – | 59.6
COc1ccc(OC)c(/C=C2/SC(=Nc3ccc(C)cc3)NC2=O)c1 | – | 51.4 | – | –
COc1ccc(Cl)cc1NC(=O)c1cc(S(=O)(=O)N2CCC3(CC2)OCCO3)ccc1F | – | – | – | –
O=C(Nc1sc2c(c1C(=O)O)CCCC2)c1ccc(F)cc1 | – | 36 | – | –
SMILES | GPR151 activ | TEAD-YAP block | FBW7 activator | MITF inh
OC[C@@H]1CCCN1c1ccnc2c(-c3cccc(O)c3)cnn12 | – | 100.2 | – | –
Cc1ccc(-c2cc(C(F)(F)F)n3nc(C(=O)Nc4cccnc4Cl)cc3n2)cc1 | – | – | – | –
CCOC(=O)C1=C(C)N=c2s/c(=C\c3ccc(-c4ccc(Cl)c(Cl)c4)o3)c(=O)n2C1c1ccccc1 (configuration not stated) | – | – | – | –
O=S(=O)(Cc1ccccc1)N1CCC(Cc2ccccc2)CC1 | – | – | – | –
COc1cc(NC(=O)c2cncc(-c3cccs3)c2)cc(OC)c1OC | – | 39.3 | – | –
CCOc1ccc(/C=C/C(O)=C2/C(=O)NC3(C)CC2c2ccccc2O3)cc1OC (configuration not stated) | – | 48.9 | – | –
COc1ccc(C(=O)NNC(=O)COc2ccc(Br)cc2C)cc1OC | – | – | – | –
COc1cc(OC)cc(C(=O)N(Cc2nc(-c3ccccc3)no2)C(C)C)c1 | – | – | – | –
CCN1C=C/C(=C/C=c2/s/c(=C\c3sc(-c4ccccc4)c(-c4ccccc4)[n+]3CC)n(CC)c2=O)c2ccccc21 | – | – | 2.0 | –
OCCNc1nc(N2CCN(c3ccccn3)CC2)nc2c1ncn2-c1ccsc1 | – | 51 | – | –
O=c1[nH]c(CN2CCCCC2)nc2sc3c(c12)CCC3 | – | – | – | –
Cc1ccc(NC(=O)CSc2nnc3[nH]c(=O)ccn23)c(C)c1 | – | – | – | –
Cc1cc(C(=O)COC(=O)c2ccc[n+]([O-])c2)c(C)n1-c1ccc(Br)cc1 | – | – | – | –
O=C(C1CC1)N1CCN=C1SCc1cccc([N+](=O)[O-])c1 | – | – | – | –
CC(C)(C)c1nc2scc(-c3ccc(Br)cc3)c2c(=O)o1 | – | 34 | – | –
CC1=NN(c2nc3ccccc3o2)C(=O)/C1=C\N(C)C | – | 92 | – | –
COc1ccc(C2=NN(C(=O)c3cc(OC)c(OC)c(OC)c3)C(c3ccc(OC)c(OC)c3)C2)cc1OC (configuration not stated) | – | – | – | –
COc1cccc(/C=C/c2nc3ccccc3c(=O)[nH]2)c1O | – | 65 | – | –
Cc1cc(NC(=O)CSc2nc3ccccc3c(=O)n2NC(=O)c2ccccc2)n[nH]1 | – | 47.0 | – | –
CCOC(=O)c1ccc2c(c1)C1C=CCC1C(c1ccc(C(=O)O)cc1)N2 (configuration not stated) | – | – | – | 68.0
COc1ccc2c(c1)OCC(Cc1ccc(OC)c(O)c1)C2=O (configuration not stated) | – | 49.5 | – | –
Cc1ccnc(NC(c2cccnc2)c2ccc3ccc(C)nc3c2O)c1 (configuration not stated) | – | – | – | –
O=C(CSc1nc2ccc(NC(=O)c3ccccc3Cl)cc2s1)Nc1cccc([N+](=O)[O-])c1 | – | 32.2 | – | –
COc1cc(CN2CCC(C(=O)N3CCCC(C)C3)CC2)ccc1O (configuration not stated) | – | – | – | –
CC(C)(C)c1ccc(C(=O)O/N=C(\N)c2ccncc2)cc1 | – | – | – | –
SMILES | GPR151 activ | TEAD-YAP block | FBW7 activator | MITF inh
Cc1ncc2c(c1CNC(=O)C1CCCO1)CCN(C(=O)c1ccsc1)C2 (configuration not stated) | – | – | – | –
Fc1ccc(C(c2nnnn2Cc2ccco2)N2CCN(C3CCCCC3)CC2)cc1 (configuration not stated) | – | – | – | –
CC1CCN(S(=O)(=O)c2cccc(C(=O)Oc3cccc(NC(=O)c4ccccc4)c3)c2)CC1 | – | 37 | – | –
Cc1ccc(Nc2nc(-c3c(C)nc4ccccn34)cs2)c(C)c1 | – | 53.1 | – | –
Cc1ccc(NCc2nc3ccccc3n2C)cc1 | – | 35 | – | –
CCOC(=O)N1CCC(N2CCN(CC(C)(C)C)C(CCO)C2)CC1 (configuration not stated) | – | – | – | –
CC(=O)Nc1nc(-c2nc3ccccc3s2)cs1 | – | 38 | – | –
Cc1cccc(C(=O)Nc2sc3c(c2C(=O)O)CCC3)c1 | – | 66 | – | –
CCCCNC1CCN(c2nc(C)c3cc(C)ccc3n2)CC1 | – | – | – | –
CCOC(=O)c1ccc2c(c1)C1C=CCC1C(c1ccc(Cl)cc1)N2 (configuration not stated) | – | – | – | –
COc1ccc2c(c1)OCC(Cc1ccc(OC)c(OC)c1)C2=O (configuration not stated) | – | 48 | – | –
COc1ccc(F)cc1S(=O)(=O)Nc1ccc2nc(C)n(-c3ccc(Cl)cc3)c(=O)c2c1 | – | – | – | –
Cc1nnnn1-c1ccc(CC(=O)N2CCC3(CC2)NC(=O)c2ccccc2N3)cc1 | – | – | – | –
N#Cc1nc(COc2ccc(Br)cc2)oc1NCc1ccco1 | – | – | 22.9 | –
CCC(C)Nc1c(-c2ccc(C)c(C)c2)c(=O)c1=O (configuration not stated) | – | 52 | – | –
Cc1cc(NS(=O)(=O)c2ccc(Cl)cc2)nn1CC(=O)NCc1ccco1 | – | – | – | –
Fc1ccc(CN2CCOc3ccc(-c4ccncc4)cc32)cc1 | – | 43 | – | –
